Results taken from PubChem BioAssay (NCATS).
Results filed as inconclusive are left out. Values without a mark were called inactive. Active and inactive are the calls of the source. Calls come from the whole dose curve; as a rule, active = well fitted inhibition curve with a large enough effect; inconclusive = small, poorly fitted or top-dose-only effect; inactive = flat fitted curve, though single readings scatter.

System: CP194
Assay: qHTS profiling for inhibitors of Plasmodium falciparum proliferation (AID 504749); note: nearly all actives have a fitted effect of over 60% in size;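 for activity, negative = inhibition: 0% = DMSO vehicle and full inhibition = artemisinin control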
Conditions: P. falciparum in erythrocytes, SYBR Green DNA, 72 h; series mostly up to 12.8 µM; activity, negative = inhibition: at the top concentration
In short: (§1)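 Three-day growth assay of blood-stage parasites in erythrocytes (0.3% parasitemia, 2.5% hematocrit) at 37 C, 5% CO2, quantified by SYBR Green DNA staining after overnight detergent lysis.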
Potency is the fitted concentration of half-maximal effect.

Compound	activity, negative = inhibition	Potency
CCO[C@H]1O[C@@H]([C@H](COCc2ccccc2)OCc2ccccc2)[C@@H](OCc2ccccc2)[C@H]1O	-17.4%	
COc1cc(N[C@@H](C)CCCN)c2ncccc2c1		3.61 µM (active)
C=Cc1c(C)c2cc3nc(cc4[nH]c(cc5nc(cc1[nH]2)C(C)=C5CCC(=O)O)c(CCC(=O)OC)c4C)[C@@]1(C)C3=CC=C(C(=O)OC)[C@H]1C(=O)OC (tested in a mixture with another compound)	-4.77% [at 28.7 µM]	
O=C(OC[C@@H](O)CO)c1ccccc1Nc1ccnc2cc(Cl)ccc12	6.23%	
CO[C@]1(NC(=O)[C@H](C(=O)O)c2ccc(O)cc2)C(=O)N2C(C(=O)O)=C(CSc3nnnn3C)CO[C@H]21	-3.35%	
COc1ccc2c(c1)N(C[C@@H](C)CN(C)C)c1ccccc1S2	-7.55%	
CCC(=O)[C@@]1(C)[C@H](C)C[C@@H]2[C@@H]3CCC4=CC(=O)C=C[C@@]4(C)[C@H]3[C@H](O)C[C@]21C	1.97%	
CCC(C)(C)C(=O)O[C@@H]1C[C@H](C)C=C2C=C[C@H](C)[C@@H](CC[C@H]3C[C@@H](O)CC(=O)O3)[C@H]21	-7.3%	
CC=C(/C(=C/C)c1ccc(O)cc1)c1ccc(O)cc1	-0.263%	
CC1(C)S[C@@H]2[C@H](NC(=O)[C@@H](N)c3ccccc3)C(=O)N2[C@H]1C(=O)O[C@H]1OC(=O)c2ccccc21	-3.19%	

System: CP201
Assay: as above
Conditions: P. falciparum in erythrocytes, SYBR Green DNA, 72 h; series mostly up to 12.8 µM; activity, negative = inhibition: at the top concentration
In short: as §1

Compound	activity, negative = inhibition	Potency
CCO[C@H]1O[C@@H]([C@H](COCc2ccccc2)OCc2ccccc2)[C@@H](OCc2ccccc2)[C@H]1O	1.35%	
COc1cc(N[C@@H](C)CCCN)c2ncccc2c1		4.55 µM (active)
C=Cc1c(C)c2cc3nc(cc4[nH]c(cc5nc(cc1[nH]2)C(C)=C5CCC(=O)O)c(CCC(=O)OC)c4C)[C@@]1(C)C3=CC=C(C(=O)OC)[C@H]1C(=O)OC (tested in a mixture with another compound)	-3.11% [at 28.7 µM]	
O=C(OC[C@@H](O)CO)c1ccccc1Nc1ccnc2cc(Cl)ccc12	0.272%	
CO[C@]1(NC(=O)[C@H](C(=O)O)c2ccc(O)cc2)C(=O)N2C(C(=O)O)=C(CSc3nnnn3C)CO[C@H]21	3.01%	
COc1ccc2c(c1)N(C[C@@H](C)CN(C)C)c1ccccc1S2	-6.51%	
CCC(=O)[C@@]1(C)[C@H](C)C[C@@H]2[C@@H]3CCC4=CC(=O)C=C[C@@]4(C)[C@H]3[C@H](O)C[C@]21C	1.56%	
CCC(C)(C)C(=O)O[C@@H]1C[C@H](C)C=C2C=C[C@H](C)[C@@H](CC[C@H]3C[C@@H](O)CC(=O)O3)[C@H]21	-1.27%	
COC(=O)[C@@H]1[C@@H]2C[C@H]3c4[nH]c5cc(OC)ccc5c4CCN3C[C@@H]2C[C@H](OC(=O)/C=C\c2cc(OC)c(OC)c(OC)c2)[C@H]1OC	-21.2%	
CC=C(/C(=C/C)c1ccc(O)cc1)c1ccc(O)cc1	-1.56%	
CC1(C)S[C@@H]2[C@H](NC(=O)[C@@H](N)c3ccccc3)C(=O)N2[C@H]1C(=O)O[C@H]1OC(=O)c2ccccc21	-1.26%	

System: CP203
Assay: as above
Conditions: P. falciparum in erythrocytes, SYBR Green DNA, 72 h; series mostly up to 12.8 µM; activity, negative = inhibition: at the top concentration
In short: as §1

Compound	activity, negative = inhibition [%]	Potency
CCO[C@H]1O[C@@H]([C@H](COCc2ccccc2)OCc2ccccc2)[C@@H](OCc2ccccc2)[C@H]1O	-5.59	
COc1cc(N[C@@H](C)CCCN)c2ncccc2c1		3.61 µM (active)
O=C(OC[C@@H](O)CO)c1ccccc1Nc1ccnc2cc(Cl)ccc12	-3.26	
CO[C@]1(NC(=O)[C@H](C(=O)O)c2ccc(O)cc2)C(=O)N2C(C(=O)O)=C(CSc3nnnn3C)CO[C@H]21	4.64	
COc1ccc2c(c1)N(C[C@@H](C)CN(C)C)c1ccccc1S2	-15.9	
CCC(=O)[C@@]1(C)[C@H](C)C[C@@H]2[C@@H]3CCC4=CC(=O)C=C[C@@]4(C)[C@H]3[C@H](O)C[C@]21C	-1.01	
CCC(C)(C)C(=O)O[C@@H]1C[C@H](C)C=C2C=C[C@H](C)[C@@H](CC[C@H]3C[C@@H](O)CC(=O)O3)[C@H]21	-0.23	
CC=C(/C(=C/C)c1ccc(O)cc1)c1ccc(O)cc1	-4.79	
CC1(C)S[C@@H]2[C@H](NC(=O)[C@@H](N)c3ccccc3)C(=O)N2[C@H]1C(=O)O[C@H]1OC(=O)c2ccccc21	0.605	

System: CP211
Assay: as above
Conditions: P. falciparum in erythrocytes, SYBR Green DNA, 72 h; series mostly up to 12.8 µM; activity, negative = inhibition: at the top concentration
In short: as §1

Compound	activity, negative = inhibition [%]	Potency
CCO[C@H]1O[C@@H]([C@H](COCc2ccccc2)OCc2ccccc2)[C@@H](OCc2ccccc2)[C@H]1O	-12.3	
COc1cc(N[C@@H](C)CCCN)c2ncccc2c1		2.28 µM (active)
O=C(OC[C@@H](O)CO)c1ccccc1Nc1ccnc2cc(Cl)ccc12	2.17	
CO[C@]1(NC(=O)[C@H](C(=O)O)c2ccc(O)cc2)C(=O)N2C(C(=O)O)=C(CSc3nnnn3C)CO[C@H]21	1.49	
COc1ccc2c(c1)N(C[C@@H](C)CN(C)C)c1ccccc1S2	-4.87	
CCC(=O)[C@@]1(C)[C@H](C)C[C@@H]2[C@@H]3CCC4=CC(=O)C=C[C@@]4(C)[C@H]3[C@H](O)C[C@]21C	2.38	
CCC(C)(C)C(=O)O[C@@H]1C[C@H](C)C=C2C=C[C@H](C)[C@@H](CC[C@H]3C[C@@H](O)CC(=O)O3)[C@H]21	8.76	
CCN(CC)[C@@H](C)CN1c2ccccc2Sc2ccccc21	-23.3	
CC=C(/C(=C/C)c1ccc(O)cc1)c1ccc(O)cc1	-0.0457	
CC1(C)S[C@@H]2[C@H](NC(=O)[C@@H](N)c3ccccc3)C(=O)N2[C@H]1C(=O)O[C@H]1OC(=O)c2ccccc21	-2.97	
